In PubChem BioAssay (NCI):
About 83,000 compounds went through this panel and 20% of them were active in at least one assay; those are over-represented in the sample as a whole.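 Step 1: grow cells in 96-well plates. Step 2: add test compound at a single concentration. Step 3: incubate 48 h. Step 4: record percent growth.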 The source made the active and inactive calls. Rule for the calls: active = growth percent below 10; inactive = the rest.

Legend:
Test in all cases: NCI-60 one-dose screen, 48 h (100 = growth as untreated, 0 = no growth, -100 = all killed)
Conditions in all cases: 10 µM unless noted
NCI-H23 lung = tested on: NCI-H23 lung
NCI-H226 lung = tested on: NCI-H226 lung
NCI-H322M lung = tested on: NCI-H322M lung
HOP-62 NSCLC = tested on: HOP-62 NSCLC
NCI-H460 lung = tested on: NCI-H460 lung
HOP-92 NSCLC = tested on: HOP-92 NSCLC
NCI-H522 lung = tested on: NCI-H522 lung
A549/ATCC NSCLC = tested on: A549/ATCC NSCLC
786-0 renal = tested on: 786-0 renal
COLO 205 colon = tested on: COLO 205 colon

Measured: growth

C=C1C(=O)O[C@H]2[C@H]1CC/C(C=Nc1c(N)cc(F)cc1Br)=C\CC[C@@]1(C)O[C@@H]21
inactive: NCI-H23 lung 93.1% | NCI-H226 lung 82.9% | NCI-H322M lung 97.7% | HOP-62 NSCLC 89.2% | NCI-H460 lung 96.3% | HOP-92 NSCLC 97.3% | NCI-H522 lung 53.8% | A549/ATCC NSCLC 78.8% | 786-0 renal 43.8% | COLO 205 colon 38.8%

Nc1c(C(=O)Nc2ccccn2)sc2nc3c(cc12)CCCCCC3
active: NCI-H460 lung 6.37% | NCI-H522 lung 6.47% | COLO 205 colon 8.74%
inactive: NCI-H23 lung 41% | NCI-H226 lung 42.1% | NCI-H322M lung 33% | HOP-62 NSCLC 17.8% | HOP-92 NSCLC 30.8% | A549/ATCC NSCLC 14.1% | 786-0 renal 10.7%

COC(=O)c1cncc(C(=O)Nc2ccc(-n3cnc4ccccc43)cc2)c1
inactive: NCI-H23 lung 102% | NCI-H226 lung 89.6% | NCI-H322M lung 95.6% | HOP-62 NSCLC 94.8% | NCI-H460 lung 96.9% | HOP-92 NSCLC 86.7% | NCI-H522 lung 84% | A549/ATCC NSCLC 94.4% | 786-0 renal 105% | COLO 205 colon 106%

C=C1C(=O)O[C@H]2[C@H]1CC/C(COC(=O)CCC(=O)OC/C1=C/CC[C@@]3(C)O[C@H]3[C@H]3OC(=O)C(=C)[C@@H]3CC1)=C\CC[C@@]1(C)O[C@@H]21
active: HOP-92 NSCLC -1.85% | NCI-H522 lung -69.2% | COLO 205 colon -55%
inactive: NCI-H23 lung 58.5% | NCI-H226 lung 84.3% | NCI-H322M lung 96.1% | HOP-62 NSCLC 85.7% | NCI-H460 lung 93.9% | A549/ATCC NSCLC 88.7% | 786-0 renal 40.7%

COc1ccc(Cc2nc(C#N)c(N3CCN(c4ccc(F)cc4)CC3)o2)cc1
inactive: NCI-H23 lung 86.3% | NCI-H226 lung 74.1% | NCI-H322M lung 99.5% | HOP-62 NSCLC 95.8% | NCI-H460 lung 104% | HOP-92 NSCLC 88.2% | NCI-H522 lung 73.6% | A549/ATCC NSCLC 92.1% | 786-0 renal 91.1% | COLO 205 colon 103%

CNCc1cccc2c1OCCOCCOCCN(CCN1CCOCC1)S(=O)(=O)c1ccc(cc1)-c1cnc(N)c(n1)C(=O)N2
inactive: NCI-H23 lung 42.3% | NCI-H226 lung 78.4% | NCI-H322M lung 49.8% | HOP-62 NSCLC 100% | NCI-H460 lung 30.7% | HOP-92 NSCLC 87.9% | NCI-H522 lung 49% | A549/ATCC NSCLC 46.4% | 786-0 renal 10.6% | COLO 205 colon 22.3%

N#CC1(C#N)C2=C(CCCC2)NC(c2c(F)cccc2Cl)C1(C#N)C#N (stereo not given)
active: NCI-H522 lung -14.1%
inactive: NCI-H23 lung 82% | NCI-H226 lung 92.1% | NCI-H322M lung 91.1% | HOP-62 NSCLC 72.1% | NCI-H460 lung 95.1% | HOP-92 NSCLC 42.9% | A549/ATCC NSCLC 92.6% | 786-0 renal 88.7% | COLO 205 colon 91.4%

Cc1cc(NC(=O)CNc2nc(Oc3ccc(F)cc3)nc(-c3ccc(F)cc3)n2)ccc1Cl
inactive: NCI-H23 lung 98.1% | NCI-H226 lung 98.9% | NCI-H322M lung 98.7% | HOP-62 NSCLC 94.5% | NCI-H460 lung 99.3% | HOP-92 NSCLC 97.7% | NCI-H522 lung 85.7% | A549/ATCC NSCLC 87.1% | 786-0 renal 99.5% | COLO 205 colon 112%

Nc1cccc(C(=O)Nc2ccc3c(O)c(N=Nc4ccc(N=Nc5ccc(S(=O)(=O)O)cc5)cc4)c(S(=O)(=O)O)cc3c2)c1
inactive: NCI-H23 lung 104% | NCI-H226 lung 109% | NCI-H322M lung 94.5% | HOP-62 NSCLC 96% | NCI-H460 lung 106% | HOP-92 NSCLC 97.7% | NCI-H522 lung 84.5% | A549/ATCC NSCLC 97.5% | 786-0 renal 98.1% | COLO 205 colon 121%

COC(=O)c1nc(-c2ccccc2)oc1S(=O)(=O)n1nc(-c2ccccc2)cc1N
inactive: NCI-H23 lung 90.4% | NCI-H226 lung 105% | NCI-H322M lung 90.7% | HOP-62 NSCLC 101% | NCI-H460 lung 100% | HOP-92 NSCLC 72.1% | NCI-H522 lung 44.3% | A549/ATCC NSCLC 102% | 786-0 renal 87.3%
active: COLO 205 colon -8.05%

C=C1C(=O)O[C@H]2[C@H]1CC/C(COC(=O)c1cccnc1N)=C\CC[C@@]1(C)O[C@@H]21
inactive: NCI-H23 lung 33.9% | NCI-H226 lung 26.7% | NCI-H322M lung 87% | HOP-62 NSCLC 22.8% | A549/ATCC NSCLC 28.4%
active: NCI-H460 lung 5.22% | HOP-92 NSCLC 8.05% | NCI-H522 lung -15.3% | 786-0 renal 9.12% | COLO 205 colon -76.5%

O=C1NN(c2ccccc2)C(c2ccc3c(c2)OCO3)N2CCC[C@@H]12 (stereo not given in full)
inactive: NCI-H23 lung 88.2% | NCI-H226 lung 105% | NCI-H322M lung 88.3% | HOP-62 NSCLC 91.4% | NCI-H460 lung 106% | HOP-92 NSCLC 107% | NCI-H522 lung 70.1% | A549/ATCC NSCLC 97.9% | 786-0 renal 98.2% | COLO 205 colon 104%

CCc1c(C(=O)N[C@@H](C(=O)OCc2ccccc2)C(C)O)[nH]c2ccc(Cl)cc12 (stereo not given in full)
inactive: NCI-H23 lung 80.1% | NCI-H226 lung 21.7% | NCI-H322M lung 75% | HOP-62 NSCLC 65.8% | NCI-H460 lung 13.8% | HOP-92 NSCLC 74.5% | NCI-H522 lung 77.1% | A549/ATCC NSCLC 69.6% | 786-0 renal 11.1% | COLO 205 colon 48.7%

Cc1nc(C)c(C)nc1C
inactive: NCI-H23 lung 102% | NCI-H226 lung 104% | NCI-H322M lung 103% | HOP-62 NSCLC 100% | NCI-H460 lung 109% | HOP-92 NSCLC 103% | NCI-H522 lung 84.6% | A549/ATCC NSCLC 86.6% | 786-0 renal 96.9% | COLO 205 colon 119%

O=C(CCCCCCCCC(=O)Nc1cccc(C2=NCCN2)c1)Nc1cccc(C2=NCCN2)c1
inactive: NCI-H23 lung 75.8% | NCI-H226 lung 101% | NCI-H322M lung 105% | HOP-62 NSCLC 102% | NCI-H460 lung 93.6% | HOP-92 NSCLC 90.5% | NCI-H522 lung 70.3% | A549/ATCC NSCLC 96.6% | 786-0 renal 100% | COLO 205 colon 92.2%

COc1ccc2nc3nc4ccc[nH]c4cc3c2c1
inactive: NCI-H23 lung 73.9% | NCI-H226 lung 91.6% | NCI-H322M lung 87.6% | HOP-62 NSCLC 87.9% | NCI-H460 lung 73.7% | HOP-92 NSCLC 122% | NCI-H522 lung 84.4% | A549/ATCC NSCLC 91.2% | 786-0 renal 86.2% | COLO 205 colon 97.9%

CCCCc1nc(Cl)c(C2CC(c3ccc(Cl)cc3)=NN2c2cc(Cl)cc(Cl)c2)[nH]1 (stereo not given)
active: A549/ATCC NSCLC 8.64%
inactive: NCI-H23 lung 69.5% | NCI-H226 lung 92.3% | NCI-H322M lung 70.6% | HOP-62 NSCLC 52.9% | NCI-H460 lung 30.2% | HOP-92 NSCLC 94% | NCI-H522 lung 32% | 786-0 renal 41.3% | COLO 205 colon 96.1%

COc1ccc(-c2cc(C(=O)N3N=C(c4ccc(N)cc4)CC3c3ccc(OC)cc3)c3cc(OC)ccc3n2)cc1 (stereo not given)
inactive: NCI-H23 lung 48.6% | NCI-H226 lung 94.9% | NCI-H322M lung 93.3% | HOP-62 NSCLC 60.1% | NCI-H460 lung 85.4% | HOP-92 NSCLC 56% | NCI-H522 lung 29.5% | A549/ATCC NSCLC 76.6% | 786-0 renal 18.9% | COLO 205 colon 96.3%

CC(=O)Nc1nc2c(c(N)c1C#N)C(c1cccc(Cl)c1)C1=C(CCCC1=O)N2c1sc2c(c1C#N)CCCC2 (stereo not given)
inactive: NCI-H23 lung 67% | NCI-H226 lung 55.5% | NCI-H322M lung 93.3% | HOP-62 NSCLC 67.3% | NCI-H460 lung 53.1% | HOP-92 NSCLC 40.1% | NCI-H522 lung 21.3% | A549/ATCC NSCLC 32.8% | 786-0 renal 57.6% | COLO 205 colon 59.6%

N#CC1C(c2ccc(Cl)cc2)=Nc2c(c(-c3ccccc3)nn2-c2ccccc2)C12C(=O)Nc1ccc(Cl)cc12 (stereo not given)
inactive: NCI-H23 lung 50.7% | NCI-H226 lung 61.5% | NCI-H322M lung 79.2% | HOP-62 NSCLC 57.9% | NCI-H460 lung 22.3% | NCI-H522 lung 55.9% | A549/ATCC NSCLC 27.2% | 786-0 renal 42.9% | COLO 205 colon 51%
active: HOP-92 NSCLC -8.89%

NC(=O)c1ccc2nc3c(n2c1)C(=O)C(=O)c1ccccc1-3
active: NCI-H23 lung -38.3% | NCI-H226 lung -49.7% | NCI-H322M lung -98.2% | HOP-62 NSCLC -87.8% | NCI-H460 lung -50.7% | HOP-92 NSCLC -80.9% | NCI-H522 lung -48.9% | A549/ATCC NSCLC -43.1% | 786-0 renal -99.4% | COLO 205 colon -69%

COc1cc(NC(=O)Nc2cnc(Nc3ccc(N4CCOCC4)cc3)nc2Oc2ccc(C(F)(F)F)cc2)cc(OC)c1
inactive: NCI-H23 lung 105% | NCI-H226 lung 97.7% | NCI-H322M lung 106% | HOP-62 NSCLC 95.5% | NCI-H460 lung 105% | HOP-92 NSCLC 99% | NCI-H522 lung 95.9% | A549/ATCC NSCLC 103% | 786-0 renal 109% | COLO 205 colon 127%

COc1cc(C2=N/C(=C\c3cc4ccccc4nc3Oc3ccccc3)C(=O)N2C(=N)N)cc(OC)c1OC
inactive: NCI-H23 lung 71% | NCI-H226 lung 18.7% | NCI-H322M lung 55.4% | NCI-H460 lung 52.1% | HOP-92 NSCLC 27.9% | NCI-H522 lung 60.3% | A549/ATCC NSCLC 77.1% | 786-0 renal 28.6% | COLO 205 colon 90.4%
active: HOP-62 NSCLC -0.576%

C=C(C)[C@@H]1CC[C@]2(C(=O)O)CC[C@]3(C)[C@H](CC[C@@H]4[C@@]5(C)C[C@@H](CC#Cc6ccccc6)C(=O)C(C)(C)[C@@H]5CC[C@]43C)[C@@H]12
inactive: NCI-H23 lung 25.2% | NCI-H226 lung 28.5% | NCI-H322M lung 31.9% | HOP-62 NSCLC 32.5% | NCI-H460 lung 24.1% | HOP-92 NSCLC 48.2% | NCI-H522 lung 11.6% | A549/ATCC NSCLC 25.3% | 786-0 renal 35.3% | COLO 205 colon 20.8%

O=C1c2ccccc2C(=O)c2c1oc1c2c(=O)[nH]c2ccccc21
inactive: NCI-H23 lung 66% | NCI-H226 lung 78.5% | NCI-H322M lung 89.3% | HOP-62 NSCLC 119% | NCI-H460 lung 68.3% | HOP-92 NSCLC 71.4% | NCI-H522 lung 54.8% | A549/ATCC NSCLC 97.2% | 786-0 renal 102% | COLO 205 colon 109%

O=C(CSC(=S)N1CCCCC1)Nc1ccccc1
inactive: NCI-H23 lung 97.4% | NCI-H226 lung 94.5% | NCI-H322M lung 101% | HOP-62 NSCLC 100% | NCI-H460 lung 104% | HOP-92 NSCLC 99.6% | NCI-H522 lung 82.3% | A549/ATCC NSCLC 87.9% | 786-0 renal 97% | COLO 205 colon 112%
